N-glyco inh: N-linked glycosylation inhibition. D54 ERlucT glycosylation luciferase reporter, 24 h; percent of 100 nM tunicamycin response. reporter increase, % at 12.5 µM. 360,000 tested, 0.23% active. AID 588692;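 active means mean luciferase reporter signal, scaled so untreated is 0 and the glycosylation-blocking control 100, at or above a set limit in every replicate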;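 further: luciferase carries N-glycosylation sites so blocking glycosylation raises the light; 0% = median of neutral control wells and 100% = median of 100 nM tunicamycin wells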
PvdQ acylase: P. aeruginosa PvdQ acylase inhibition; 340,000 tested, 0.063% active; purified PvdQ acylase, fluorescence plate reader; inhibition, % at 10 µM; AID 488965; in the data active means inhibition above about 30%, passing the limit was not always enough;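 further: 0% = vehicle neutral wells and 100% = reference inhibitor wells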
F508del corr: CFTR F508del correction in bronchial cells. 350,000 tested, 0.36% active. CFBE cells, YFP halide quenching; stimulated with forskolin plus potentiator P3; % fluorescence drop versus neutral controls. activity (quench increase), % at 7.58 µM;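 active means mean added fluorescence quench of at least 8% versus neutral control, with both replicates also reaching 8%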;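 further: cells transiently co-express mutant CFTR-F508del with the halide-sensitive YFP; corrector assay measuring rescue of mutant channel to the surface after 24 h compound exposure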
RAD52 inh: inhibitors of human RAD52 DNA annealing; recombinant RAD52 DNA annealing, FRET fluorescence; inhibition, % at 18.7 µM; 360,000 tested, 0.46% active; AID 651710;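 active means every replicate showing at least 50% inhibition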
dFosB act: activators of mouse delta FosB homodimer; P13346; 340,000 tested, 0.99% active; purified delta FosB, TAMRA-CDK5 oligo fluorescence polarization; percent of positive-control signal above neutral wells; activation, % at 25 µM;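 active means mean activation above about 17%, with every replicate also reaching it, limit read from the data, passing the limit was not always enough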
Target sequence (P13346 whole entry, looked up): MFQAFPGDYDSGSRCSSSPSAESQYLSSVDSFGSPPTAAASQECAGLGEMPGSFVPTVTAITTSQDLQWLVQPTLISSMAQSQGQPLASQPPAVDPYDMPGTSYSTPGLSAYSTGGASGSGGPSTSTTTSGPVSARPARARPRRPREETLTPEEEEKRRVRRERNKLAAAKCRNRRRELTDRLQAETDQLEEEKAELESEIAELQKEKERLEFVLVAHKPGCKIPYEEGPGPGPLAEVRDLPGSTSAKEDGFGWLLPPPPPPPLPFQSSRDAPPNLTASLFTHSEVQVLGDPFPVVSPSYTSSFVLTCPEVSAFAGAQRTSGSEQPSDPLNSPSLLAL
RAD54 inh: inhibitors of human RAD54 branch migration | RAD54 Holliday junction branch migration, FAM/BHQ fluorescence | inhibition, % at 10.4 µM | 360,000 tested, 0.14% active | AID 602329;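 active means mean normalized replicate activity at least 40 and at least half of replicates scoring 40 or more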;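 further: 0% = median of neutral control wells and 100% = median of positive control wells; inhibitors cause a drop in the FAM fluorescence signal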
The depositor's hits bear a star; ! = not active in a repeat. Sampled rows, rich in hits. Any-hit rate of the full collection: about 1.5%.

How did N#CC(c1ccc(Cl)nn1)c1ccc(Cl)cc1Cl (stereo unspecified) do in these assays?
N-glyco inh: -1.7; PvdQ acylase: 113.8*; dFosB act: -3.6; RAD54 inh: 13.8

How did O=C(Nc1cc(Cl)cc(Cl)c1)N[C@@H]1CC[C@@H](CCNS(=O)(=O)c2cccc(F)c2)O[C@H]1CO do in these assays?
F508del corr: 3.0; RAD52 inh: 3.3; RAD54 inh: 0.6

What do the screens show for `Cc1ccc2nc(-c3ccc(O)cc3)oc2c1`?
N-glyco inh: -11.1; PvdQ acylase: 31.8*; F508del corr: -0.1; RAD52 inh: -36.4; dFosB act: 3.5; RAD54 inh: -6.5

How did NC(=S)N/N=C/c1cccc(O)c1O do in these assays?
N-glyco inh: 6.7; PvdQ acylase: -9.2; F508del corr: -2.8; RAD52 inh: -21.1; dFosB act: -7.7

What do the screens show for `C[C@@H]1CN([C@H](C)CO)C(=O)c2cc(NS(=O)(=O)c3ccc(Cl)cc3)ccc2O[C@@H](C)CCCCO[C@@H]1CN(C)Cc1ccc(Cl)c(Cl)c1`?
F508del corr: 2.3; RAD52 inh: -1.7; RAD54 inh: 1.8

What do the screens show for `COc1ccc(NC(=O)Nc2ccc3c(c2)[C@H]2C[C@H](CC(=O)N4CCCCC4)O[C@@H](CO)[C@H]2O3)cc1`?
F508del corr: 1.1; RAD52 inh: 0.9; RAD54 inh: -5.0

What do the screens show for `Cc1ccc(-c2ccc3c(c2)O[C@@H](CN(C)C(=O)Nc2ccc(F)cc2)[C@@H](C)CN([C@H](C)CO)S3(=O)=O)cc1`?
F508del corr: 8.5*; RAD52 inh: 9.7; RAD54 inh: 7.6

Results for COc1ccc(/C=C/C(=O)NC(=S)Nc2ccc(S(=O)(=O)N=C(N)N)cc2)cc1OC ?
N-glyco inh: -1.2; PvdQ acylase: 5.9; F508del corr: 1.0; RAD52 inh: -14.6; dFosB act: 63.4*; RAD54 inh: 3.4

Results for CN1C(=O)CSc2ccc(NC(=O)Nc3ccccn3)cc21 ?
N-glyco inh: 31.2*; PvdQ acylase: -1.5; F508del corr: 0.1; RAD52 inh: -107.2; dFosB act: -11.9

What do the screens show for `CCOc1ccc(NC(=O)c2ccccn2)cc1`?
N-glyco inh: -20.4; PvdQ acylase: 36.6*; F508del corr: -1.1; RAD52 inh: -21.4; dFosB act: 0.4

How did CCS(=O)(=O)N[C@H]1C=C[C@H](CC(=O)NCc2ccc(F)cc2)O[C@H]1CO do in these assays?
F508del corr: 2.9; RAD52 inh: -28.4; RAD54 inh: -0.9

Results for O=C(Nc1cccc(Cl)c1)N1[C@@H]2CNC[C@H]1C2c1ccc(/C=C/c2ccccc2)cc1 (stereo partly specified) ?
F508del corr: -0.7; RAD52 inh: 60.2*!

What do the screens show for `COc1ccc(Nc2nc(N)c([N+](=O)[O-])c(NCc3ccccc3)n2)cc1`?
N-glyco inh: -6.3; PvdQ acylase: 5.5; F508del corr: -2.0; RAD52 inh: 1.8; dFosB act: 29.0*

How did CCCN(C)C[C@@H]1OCCCC[C@H](C)Oc2ccc(NC(=O)Nc3ccc(F)cc3)cc2C(=O)N([C@H](C)CO)C[C@@H]1C do in these assays?
F508del corr: -1.1; RAD52 inh: 53.0*; RAD54 inh: 3.9

What do the screens show for `Cc1ncc(CO)c(/C=N/Nc2ccc(C(F)(F)F)cn2)c1O`?
N-glyco inh: -9.1; PvdQ acylase: -0.5; F508del corr: 12.3*; RAD52 inh: -26.9; dFosB act: -6.9; RAD54 inh: 12.8

What do the screens show for `C[C@@H](NC(=O)C[C@@H]1C[C@H]2c3cc(NC(=O)c4cccnc4)ccc3O[C@H]2[C@H](CO)O1)c1ccccc1`?
F508del corr: -0.2; RAD52 inh: 7.7; RAD54 inh: 2.2

How did O=C(N[C@@H]1CC[C@@H](CC(=O)N2CCCCC2)O[C@@H]1CO)c1ccccn1 do in these assays?
F508del corr: -1.3; RAD52 inh: -21.5; RAD54 inh: 5.0

How did CCOC(=O)c1ccc(N2Cc3ccccc3C2=N)cc1 do in these assays?
N-glyco inh: 0.8; PvdQ acylase: 57.7*; dFosB act: -3.2; RAD54 inh: 3.9

High-throughput results from PubChem.
